Records with an inconclusive call do not appear. The source made the active and inactive calls. Rule for the calls: active = hit-call score of the fitted dose curve at least 0.9, where 1 is the maximum; inconclusive = response in the unintended direction; inactive = score below 0.9.
read-out: xenobiotic metabolism (CYP1A1), CYP1A1 (gene 1543); assay: CLD_CYP1A1_24hr: CellzDirect (CLD) Gene Expression Assay for xenobiotic metabolism (CYP1A1) at 24 hours (AID 2283673)
Experimental: CLD_24hr is a cell-based, multiplexed-readout assay that uses hepatocyte, a human liver primary cell, with measurements taken at 24 hours after chemical dosing in a 96-well plate.CLD_CYP1A1_24hr is one of 16 assay component(s) measured or calculated from the CLD_24hr assay. It is designed to make measurements of mRNA induction, a form of inducible reporter, as detected with chemiluminescence signals by Quantitative Nuclease Protection Assay (qNPA) technology.Data from the assay component CLD_CYP1A1_24hr was analyzed at the endpoint, CLD_CYP1A1_24hr, in the positive analysis fitting direction relative to DMSO as the negative control and baseline of activity. Using a type of inducible reporter, gain-of-signal activity can be used to understand changes in the reporter gene as they relate to the gene CYP1A1. Furthermore, this assay endpoint can be referred to as a primary readout. To generalize the intended target to other relatable targets, this assay endpoint is annotated to the cyp intended target family, where subfamily is xenobiotic metabolism.
Human hepatocyte cultures were treated daily for two consecutive days with fresh dosing solutions containing appropriate concentrations of the 320 ToxCast chemicals (chemical identities were blinded to CellzDirect and other ToxCast collaborators), vehicle control (0.2% DMSO), and positive control inducers as summarized in Table 1. Due to the large number of treatment groups and chemicals examined, the ToxCast chemicals were divided into two groups (spanning two independent cultures of hepatocytes from separate donor preparations (Hu778: ToxCast plates 1 and 2; Hu776: ToxCast plates 3 and 4). Each preparation of human hepatocyte cultures was treated with respective vehicle control, medium only control, set of six positive controls/reference chemicals for the five hepatic receptor pathways, and a subset of eight of the ToxCast chemicals (indoxacarb, pyrithiobac-sodium, norflurazon, cyhalofop-butyl, methomyl, thiram, acetochlor, and propiconazole). These replicate data, coupled with internal replicates designed within the blinded ToxCast chemical library, provided additional data to evaluate interindividual differences between hepatocyte preparations and their potential impact on chemical profiles.Cell morphology and integrity were evaluated using phase-contrast microscopy as an indicator of hepatocyte cell health (Tyson & Green, 1987). Cultures for each treatment group (i.e., media, vehicle [0.2% DMSO], positive control inducers [multiple concentrations], and the ToxCast chemicals [multiple concentrations]) were observed and cell morphology was assessed relative to vehicle control cultures at each harvest time point (0, 6, 24, or 48 h). […] Images were evaluated at the conclusion of the study to assess changes in cell integrity and account for the effects of chemical exposure on uncharacteristic changes in concentration-dependent gene expression profiles. The results from these determinations of apparent cytotoxicity were annotated (yes/no) alongside the corresponding qNPA data for reference.At the conclusion of each treatment period, hepatocyte cultures (96-well) were washed with 1 volume of HBSS, lysed by addition of 25 ul ArrayPlate lysis buffer (HTG, Tucson, AZ), and 70 ul/well of Denaturation Oil, denatured by incubation at 95C for 10 min, and frozen at approximately -70C until analysis by nuclease protection assay (qNPA) (Roberts et al., 2007). For qNPA analysis, cell lysates were thawed at 50C for approximately 30 min, qNPA probes were added, and samples were incubated at 95C for 10 min to begin the detection process by denaturing the target RNA, dissociating the duplexes and secondary structure hybridization. At the conclusion of the hybridization period, S1 nuclease reagent was added to each sample to digest all nonprotected nucleotides at 50C for 60-90 min. […]

| Structure (SMILES) | AC50 | outcome |
| --- | --- | --- |
| CCOP(=S)(OCC)Oc1ccc([N+](=O)[O-])cc1 | 5.99 µM (active) |  |
| CC(C)N(C(=O)SCC(Cl)=C(Cl)Cl)C(C)C |  | inactive |
| CCCOCC(=Nc1ccc(Cl)cc1C(F)(F)F)n1ccnc1 | 2.36 µM (active) |  |
| CCOP(=O)(OCC)Oc1cc(C)nc(C(C)C)n1 |  | inactive |
| CCCCN(CC)c1c([N+](=O)[O-])cc(C(F)(F)F)cc1[N+](=O)[O-] | 8.49 µM (active) |  |
| CCOC(=O)CC(SP(=O)(OC)OC)C(=O)OCC (stereo not given) | 5.29 µM (active) |  |
| CC(Oc1cccc(Cl)c1)C(=O)O (stereo not given) |  | inactive |
| CSC1=N[C@@](C)(c2ccccc2)C(=O)N1Nc1ccccc1 | 3 µM (active) |  |
| Nc1c(Cl)cc([N+](=O)[O-])cc1Cl | 9.35 µM (active) |  |
| CON=C(C(=O)OC)c1ccccc1CON=C(C)c1cccc(C(F)(F)F)c1 |  | inactive |
| COP(=O)(OC)SCn1c(=O)oc2cc(Cl)cnc21 |  | inactive |
| CC(COc1ccc(Oc2ccccc2)cc1)Oc1ccccn1 (stereo not given) |  | inactive |
| Nc1nc(N)nc(NC2CC2)n1 |  | inactive |
| CCOP(=O)(SC(C)CC)N1CCSC1=O (stereo not given) |  | inactive |
| CNC(=O)ON=C(C)SC |  | inactive |
| CCCSP(=O)(OCC)Oc1ccc(Br)cc1Cl (stereo not given) | 20 µM (active) |  |
| CCOP(=O)(NC(C)C)Oc1ccc(SC)c(C)c1 (stereo not given) | 20 µM (active) |  |
| C#CC(C)(C)NC(=O)c1cc(Cl)cc(Cl)c1 |  | inactive |
| CCC(CC)Nc1c([N+](=O)[O-])cc(C)c(C)c1[N+](=O)[O-] | 20 µM (active) |  |
| Cc1nn(-c2cc(NS(C)(=O)=O)c(Cl)cc2Cl)c(=O)n1C(F)F |  | inactive |

| Structure (SMILES) | AC50 | outcome |
| --- | --- | --- |
| CCc1cccc(C)c1N(C(=O)CCl)C(C)COC (stereo not given) | 4.65 µM (active) |  |
| CCCSP(=O)(OCC)SCCC | 2.42 µM (active) |  |
| O=[N+]([O-])c1cc(C(F)(F)F)c(Cl)c([N+](=O)[O-])c1Nc1ncc(C(F)(F)F)cc1Cl | 0.485 µM (active) |  |
| CCOP(=S)(OCC)Oc1cc(C)nc(C(C)C)n1 | 6.62 µM (active) |  |
| Cc1ccn2nc(S(=O)(=O)Nc3c(F)cccc3F)nc2n1 |  | inactive |
| CCOP(=S)(OCC)OC(Cl)C(Cl)(Cl)Cl (stereo not given) | 4.46 µM (active) |  |
| CCCCOC(=O)[C@@H](C)Oc1ccc(Oc2ccc(C#N)cc2F)cc1 |  | inactive |
| CC[C@H](C)[C@H]1O[C@]2(C=C[C@@H]1C)C[C@@H]1C[C@@H](C/C=C(\C)[C@@H](O[C@H]3C[C@H](OC)[C@@H](O[C@H]4C[C@H](OC)[C@@H](NC)[C@H](C)O4)[C@H](C)O3)[C@@H](C)/C=C/C=C3\CO[C@@H]4[C@H](O)C(C)=C[C@@H](C(=O)O1)[C@]34O)O2 |  | inactive |
| CC(C)[C@H](C(=O)O[C@H](C#N)c1cccc(Oc2ccccc2)c1)c1ccc(Cl)cc1 |  | inactive |
| CC(C1CC1)C(O)(Cn1cncn1)c1ccc(Cl)cc1 (stereo not given) | 11.9 µM (active) |  |
| FC(F)C(F)(F)OCC(Cn1cncn1)c1ccc(Cl)cc1Cl (stereo not given) | 5.2 µM (active) |  |
| CCCOc1nn(C(=O)NS(=O)(=O)c2ccccc2C(=O)OC)c(=O)n1C |  | inactive |
| CCC(=O)Nc1ccc(Cl)c(Cl)c1 | 5.72 µM (active) |  |
| CCOP(=S)(OCC)SCCSCC | 2.7 µM (active) |  |
| CCCCSP(=O)(SCCCC)SCCCC | 4.53 µM (active) |  |
| Cc1cc(C2CC2)nc(Nc2ccccc2)n1 | 29.9 µM (active) |  |
| CC1=NNC(=O)N(/N=C/c2cccnc2)C1 | 4.96 µM (active) |  |
| CSc1nnc(C(C)(C)C)c(=O)n1N |  | inactive |
| C#CCC1=C(C)C(OC(=O)C2C(C=C(C)C)C2(C)C)CC1=O (stereo not given) | 20 µM (active) |  |
| COc1ccc(C(=CC(=O)N2CCOCC2)c2ccc(Cl)cc2)cc1OC |  | inactive |
